From PubChem BioAssay AID1203 (The Scripps Research Institute Molecular Screening Center, 2008)
Among all 200,000 compounds or so, about 80 (0.04%) were called active.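 Rule for the calls: active = activation above the mean across all tested compounds plus 3 SD, cutoff set per campaign (cut at about 5.5% in these data); inactive = the rest.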 The list comes from a sample in which actives are over-represented; it also holds similar structures and randomly drawn compounds.

Assay: Hsp70 promoter-driven reporter induction – cell-based, HeLa, Hsp70 promoter luciferase, luminescence, 10 µM, primary screen (AID 1203);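 note: 100% = MG132 at 30 µM as the positive control and 0% = DMSO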
Conditions: at 10 µM, hits give high values, scaled: vehicle 0, proteasome-inhibitor control 100%

activation, inactive:
CNC(=S)N1CCN(c2ccccn2)CC1 0.23%
CC(=O)Nc1nc2ccccc2n1Cc1ccc(C)cc1 -0.13%
N#Cc1c(-c2ccc(F)cc2)nc(-c2ccccc2)[nH]c1=O -0.14%
CC(NC(=S)Nc1ccc(OC(F)F)cc1)c1ccc(F)cc1 (stereo unspecified) -0.29%
Cc1cccc(NC(=O)Cn2c(=O)n(Cc3ccccc3)c(=O)c3c(C)c(C)sc32)c1 -0.2%
Cc1ccc(NC(=O)c2cccnc2C(=O)Nc2ccc(C)cc2)cc1 -0.14%
CC(=O)c1ccc(NC(=O)C(C)N(C)CC(=O)Nc2ccccc2Cl)cc1 (stereo unspecified) -0.06%
CN(C)c1ccc(C2Nc3ccccc3C(=O)N2NS(=O)(=O)c2ccccc2)cc1 (stereo unspecified) -0.44%
O=C1NC2(CCCCCC2)C(=O)N1CCS(=O)(=O)Oc1ccccc1 -0.27%
CCNC(=O)NNC(=O)C1CC(c2cccs2)=NO1 (stereo unspecified) -0.44%
CC(C)CC(=O)NC(=S)Nc1ccc(F)cc1F -0.43%
COc1ccc(OCC(O)CNC(=O)Nc2ccc(Cl)cc2)cc1 (stereo unspecified) -0.12%
O=C(NC1CCc2ccccc21)C12CN(Cc3ccccc3)CC1C(c1cccc([N+](=O)[O-])c1)=NO2 (stereo unspecified) -0.09%
Cc1cccc(NC(=S)NC(=O)c2ccc(Br)o2)c1 0.26%
Cc1cccc(CSc2nnc(C)c(=O)n2N)c1 -0.18%
CCCN(CC1COc2ccccc2O1)C(=S)Nc1ccc(C)cc1 (stereo unspecified) -0.24%
COc1ccc(C(=O)CSc2nnnn2C)c(OC)c1 0.02%
N#C/C(=C/c1ccc(N2CCOCC2)o1)C(=O)N1CCOCC1 -0.09%
Cc1ccnc(SCC(N)=O)n1 -0.02%
CCN(CC)Cc1nc2sc(C)c(C)c2c(=O)[nH]1 -0.4%
N=C1C(=O)OCC1c1ccccc1NC(=O)CN1CCCCC1 (stereo unspecified) -0.34%
